Screens from PubChem BioAssay.
DRD3 antagonist – antagonists of human D3 dopamine receptor; P35462; D3R cells, DiscoveRx beta-arrestin luminescence, antagonist mode; hits give low values; max response, negative = inhibition, %; 360,000 tested, 2.5% active; AID 652054; in the data active means max response below about -50%; inconclusive means no clear call, values can overlap the other calls
Target sequence (P35462 whole entry, looked up): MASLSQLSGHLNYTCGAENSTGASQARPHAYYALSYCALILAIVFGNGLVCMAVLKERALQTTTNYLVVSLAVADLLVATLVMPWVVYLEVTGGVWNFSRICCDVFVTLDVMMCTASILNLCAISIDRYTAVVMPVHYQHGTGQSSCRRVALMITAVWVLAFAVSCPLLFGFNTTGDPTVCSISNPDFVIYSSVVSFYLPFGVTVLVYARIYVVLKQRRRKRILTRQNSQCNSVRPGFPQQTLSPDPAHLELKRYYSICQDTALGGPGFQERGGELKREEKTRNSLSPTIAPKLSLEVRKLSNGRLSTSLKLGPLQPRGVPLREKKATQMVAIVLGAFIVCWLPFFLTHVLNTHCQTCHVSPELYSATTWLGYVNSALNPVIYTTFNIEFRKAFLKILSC
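Cells expressing the human receptor were seeded at 1500 cells/well, incubated overnight at 37 degrees C in 5% CO2, then exposed to library compounds with dopamine controls for 90 minutes at 37 degrees C before luminescent detection.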
HepG2 viability – HepG2 cytotoxicity, counter-screen for TGF-b inhibitors | 410,000 tested, 0.76% active | Potency, µM (doses to about 46.1 µM), usual class: cytotoxic | HepG2 CAGA-GFP viability, ATP luminescence, 18 h
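HepG2 CAGA-GFP cells (1000/well, DMEM with 1% FBS) received compound, then TGF-beta at 500 pg/mL final, and were incubated 18 hours at 37 degrees C. Viability was read by CellTiter-Glo luminescence. Media-only wells were set as complete cell-killing and DMSO as no toxicity.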
DRD3 agonist – activates the human D3 dopamine receptor; 410,000 tested, 0.58% active; P35462; max activation, %; D3R DiscoveRx beta-arrestin cells, luminescence, 90 min; AID 652048; in the data active means max activation above about 30%
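Agonist-mode cell screen: cells plated at 1500/well and incubated overnight at 37 °C, then exposed to library compounds for 90 min at 37 °C. Detection reagent was added for 30–60 min at room temperature, and luminescence was read.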
TGFb SMAD3 inh – TGF-b pathway inhibition; HepG2 CAGA-GFP TGF-b/SMAD3 reporter, GFP fluorescence, 18 h; TGF-beta stimulated, 500 pg/mL final; Potency, µM (doses to about 46.1 µM), actives largely listed as inhibitors; 410,000 tested, 1.2% active; AID 588855; further: nearly all actives have a fitted effect of over 65% in size
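HEPG2 CAGA-GFP cells (1000/well, DMEM with 1% FBS) were pre-incubated 2 h at 37 degrees C, given compound by pin tool, then stimulated with TGF-beta at 500 pg/mL final for 18 h before per-cell GFP fluorescence imaging.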
ATXN viability – reduces viability in counter-screen for ATXN expression inhibitors; S2 cells (HEK-293 line with an ATXN2-luciferase reporter) viability, CellTiter-Fluor protease fluorescence, 24 h; Potency, µM (highest dose often 56.7 µM), most hits filed as cytotoxic; 400,000 tested, 0.49% active; AID 651635; further: nearly all actives have a fitted effect of over 40% in size
ATXN2 expr inh – inhibitors of ATXN2 expression. HEK-293 ATXN2-luciferase reporter, luminescence, 24 h. Potency, µM (highest dose often 57 µM), usual class: inhibitors. 360,000 tested, 0.72% active. AID 1745845; further: nearly all actives have a fitted effect of over 55% in size
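qHTS (up to 57 uM final) was run with 24 h compound exposure of reporter cells at 37 °C. Each well was multiplexed: SteadyGlo luminescence measured ATXN2-luciferase expression after a fluorogenic Gly-Phe-AFC viability readout (25 uM final).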
Hits are given with their value; i = inactive; ? = inconclusive; nt = not tested or not shown. In the library only some 4.8% were active in any assay of this set; here they are far more common. Unless noted, the call rests on the fitted dose curve; in most records, active means well fitted curve in the direction sought with a large enough effect; inconclusive means small, poorly fitted or top-dose-only effect, or another doubt; inactive means no such curve, though single readings can be large; an effect the other way counts as inactive or inconclusive.

SMILES	DRD3 antagonist	HepG2 viability	DRD3 agonist	TGFb SMAD3 inh	ATXN viability	ATXN2 expr inh
O=C(NC1CCN(Cc2ccccc2)CC1)c1ccc2c(c1)OCCCO2	-57	i	i	i	i	nt
CCc1ccc(N2CC(c3nc4ccccc4n3Cc3ccccc3C)CC2=O)cc1 (stereo not given)	nt	i	i	10µM	?	?
CC(=O)c1c(N2CCN(CCO)CC2)nc(=S)n(-c2ccccc2)c1C	i	i	i	i	i	nt
Cc1cc(Cl)ccc1NC(=O)CN1C(=O)COc2ccc(S(=O)(=O)Nc3ccccc3)cc21	nt	i	i	14µM	?	i
COc1ccc(OCC(=O)Nc2ccc3c(c2)nc(CN2CCCC2)n3C)cc1	-54	i	i	i	i	i
COc1ccc2c(C#CCCO)c(-c3ccc(S(C)(=O)=O)cc3)sc2c1	i	i	i	i	i	i
O=C(CCCN1CCOCC1)c1ccc2c(c1)OCCO2	i	i	i	i	?	i
O=C(/C=C/C(Cl)(Cl)Cl)Nc1ccc(Cl)cc1	i	13µM	i	?	?	?
COc1ccc2c(c1)c(CC(=O)Nc1nnc(C3CC3)s1)c(C)n2C(=O)c1ccc(Cl)cc1	i	i	54.1	i	?	i
CN(C)C(=O)CCC(=O)NCC1Cc2cccc(-c3ccccc3C(F)(F)F)c2O1 (stereo not given)	nt	nt	nt	nt	i	nt
COc1ccccc1NC(=O)c1cc2c(CO)cnc(C)c2oc1=Nc1cccc(C(N)=O)c1	i	i	i	i	14µM	nt
CC(C)C[C@H](NC(=O)c1nc[nH]c1C(=O)NC1CCN(C(=O)OC(C)(C)C)CC1)C(=O)OC(C)(C)C	i	i	i	?	?	?
CCc1cccc(-n2nnc(-c3nsc(NC(=O)c4cccs4)n3)c2C)c1	nt	16µM	i	?	nt	nt
Cc1cc(C(=O)N/N=C/c2sccc2C)no1	i	i	i	i	i	i
COc1ccc(NS(=O)(=O)c2cccc(C(=O)NC3CCN(Cc4ccccc4)CC3)c2)cc1	-53	i	i	?	i	i
CCOC(=O)CCc1c(C)nc(SCCN2CCCC2)c(C#N)c1C	-56	i	i	i	i	i
O=C(CN1C(=O)COc2ccc(S(=O)(=O)NC3CCCC3)cc21)Nc1ccc(Cl)cc1F	nt	16µM	i	?	i	i
CCCCCNCc1ccc(Cl)cc1	i	i	i	i	i	i
CC(C)C[C@H](NC(=O)c1nc[nH]c1C(=O)N1CCNCC1)C(=O)OC(C)(C)C	-54	i	i	i	i	i
COc1ccc(CN2CCOc3c(cc(-c4cccc(OC)n4)cc3OC)C2)c(O)c1	nt	nt	nt	nt	i	nt
CCCCn1c(-c2cccc(Br)c2)nc2cc3[nH]c(=O)c(C(C)C)nc3cc21	i	i	63	?	?	i
O=C(C[n+]1ccncc1)c1ccc2ccccc2c1	nt	i	nt	i	nt	nt
COc1ccc(S(=O)(=O)Nc2cccc3ccccc23)cc1	nt	i	nt	i	nt	nt
Cc1cc(C)n(-c2nc(NCCN(C)C)c3c4c(sc3n2)CCCC4)n1	i	4.5µM	i	?	22µM	14µM
CN(C)c1ccc2nc3c(=O)[nH]c(=O)nc-3n(CC(O)C(O)C(O)CO)c2c1 (stereo not given)	?	i	i	i	13µM	nt
O=S(=O)(c1ccccc1)c1nnn2c1nc(NC1CCCCCC1)c1sccc12	nt	i	i	i	nt	nt
Cc1ccc(NC(=O)c2ccc3c(=O)n4nc(Nc5ccccc5C)sc4nc3c2)cc1C	nt	2.8µM	i	?	i	i
N#C/C(=C\c1coc2ccc(O)cc2c1=O)C(=O)Nc1nc2ccccc2s1	i	11.2µM	i	?	?	nt
